# Bioassay records from PubChem.
# Only some compounds are listed: those with a hit (about 3.5% of all), similar ones and a draw of the others.
# MITF primary: human MITF inhibition, primary screen | inhibition, % at 2.6 µM | AID 1259374 | O75030 | 650,000 tested, 0.91% active | AlphaScreen MITF homodimerization, bead proximity signal; in the data active = inhibition above about 50%;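 also: 0% = vehicle wells with protein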
# TEAD-YAP inh: TEAD-YAP interaction inhibition; HEK-TIYL cells, TEAD-Gal4/YAP UAS-luciferase luminescence; inhibition, % at 9.12 µM; 640,000 tested, 1.4% active; in the data active = inhibition above about 32%;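 also: 0% = median of test compound wells and 100% = reference inhibitor wells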
# FBW7 activator: activators of human E3 ligase FBW7; AlphaScreen FBW7–phospho-cyclin E peptide binding, activator screen; normalized activity (activation), % at 26.1 µM; 650,000 tested, 0.13% active; AID 1259310; in the data active = normalized activity above about 1.9%;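 also: purified mutant Fbw7 with reduced substrate affinity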
# GPR151 ag: activates the human receptor GPR151; Q8TDV0; PathHunter beta-arrestin GPR151 cells, luminescence; activation, % at 11.2 µM; 650,000 tested, 1% active; in the data active = activation above about 4.9%;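 also: 0% = median of compound wells and 100% = cells with positive control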
# Target sequence (Q8TDV0 whole entry, looked up): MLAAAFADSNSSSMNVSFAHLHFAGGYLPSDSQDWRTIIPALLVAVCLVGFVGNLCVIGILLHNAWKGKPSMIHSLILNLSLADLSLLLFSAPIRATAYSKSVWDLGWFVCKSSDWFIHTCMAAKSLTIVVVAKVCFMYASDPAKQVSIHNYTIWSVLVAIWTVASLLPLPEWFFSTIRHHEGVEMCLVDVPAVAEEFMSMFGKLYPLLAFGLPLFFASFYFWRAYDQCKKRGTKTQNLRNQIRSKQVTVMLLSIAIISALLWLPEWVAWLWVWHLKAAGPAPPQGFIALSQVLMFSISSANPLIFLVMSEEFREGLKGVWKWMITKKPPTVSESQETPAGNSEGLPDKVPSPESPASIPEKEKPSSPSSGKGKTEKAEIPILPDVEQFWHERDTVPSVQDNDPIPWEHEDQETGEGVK
# * marks the source's active call; other numbers are inactive results.
SMILES,MITF primary,TEAD-YAP inh,FBW7 activator,GPR151 ag
CC(C)C(=O)NC(C)c1nnc2n1CCN(Cc1cccc3ccccc13)CC2 (stereo not drawn),-2,1,0,0
COc1ccc2oc(=O)c(S(=O)(=O)c3ccc(C(C)C)cc3)cc2c1,-5,-6,0,3
Cc1ccc(N/C=C/C(=O)c2cccs2)cc1,37,81*,0,1
O=C(Nc1ccc(NC(=O)C2CC2)cn1)c1ccco1,4,48*,0,-2
CCc1ccc(-n2nc3ccc(NC(=O)c4cccc(OC(C)C)c4)cc3n2)cc1,-22,-9,0,-1
FC(F)(F)c1ccc(Cn2cnc3c(NC4CCN(Cc5ccccc5)CC4)nc(Nc4ccccc4)nc32)cc1,16,4,0,-1
O=C(COc1ccccc1-c1ccccc1)N/N=C/c1ccccn1,12,51*,0,1
COc1ccc(-c2csc(NC(=O)c3ccc(S(=O)(=O)N4CCOCC4)cc3)n2)c(OC)c1,-12,41*,0,0
CCC(O)C1CCN(C(=O)CCC2(Cc3ccc(C)cc3)CCC(=O)N2)CC1 (stereo not drawn),1,-8,0,1
CCOc1cc(N2CCOCC2)c(OCC)cc1NC(=O)CN(CC)C1CCCCC1,-2,13,0,0
Cn1cnc([N+](=O)[O-])c1Sc1nc2ccccc2[nH]1,1,56*,0,-1
C=CCOC(=O)c1[nH]c2c(c1C)C(=O)CC(c1cc(OC)ccc1OC)C2 (stereo not drawn),-4,42*,0,0
COc1cccc(/C=N/Nc2ccc([N+](=O)[O-])cn2)c1O,-12,66*,8.6*,-5
Cc1[nH]c2ccccc2c(=O)c1C(=O)/C=C/c1ccccc1,-2,93*,0,0
Cn1c(/C=C/c2ccccc2)c([N+](=O)[O-])c(=O)n(C)c1=O,-6,25,0,0
N#Cc1ccc(OCC(=O)OCC(=O)NCc2ccco2)cc1,3,4,0,-1
O=C(CCc1ccccc1)NC(=S)Nc1cccc(S(=O)(=O)N2CCCC2)c1,-7,47*,0,1
O=[N+]([O-])CC(c1ccc2c(c1)OCO2)c1c(-c2ccccc2)[nH]c2ccccc12 (stereo not drawn),4,-4,0,0
CC(=O)C1=C(C)NC(SCC(=O)c2ccc(C)c(C)c2)=C(C#N)C1c1ccco1 (stereo not drawn),23,9,1.9*,0
CC(=O)Nc1ccc(S(=O)(=O)Nc2c(C)nn(C)c2C)cc1,15,7,1,-1
CNC(=O)c1ccccc1Nc1cc(Nc2ccc3[nH]cc(C(=O)C(=O)N(C)C)c3c2)ncc1C(F)(F)F,19,51*,0,-1
CS(=O)(=O)Nc1cccc(-c2ccnc(Nc3ccc(CC(N)=O)cc3)n2)c1,9,37*,0,0
Cc1noc(-c2ccc(NC(=O)C3(c4cccs4)CCCC3)cc2)n1,6,12,1,0
O=C1CCC(N2CCN(c3ccc(F)cc3)CC2)CCN1Cc1ccc(F)cc1F (stereo not drawn),-8,-5,0,1
O=C(/C=C/c1ccccc1)c1c(O)c2ccccc2[nH]c1=O,5,4,0,1
SMILES,MITF primary,TEAD-YAP inh,FBW7 activator,GPR151 ag
COc1ccc(CCNc2c(C)c(C)nc3ncnn23)cc1,-2,60*,0,1
Cc1ccc(C(=O)NC(=S)Nc2cccc(C(=O)O)c2)cc1,2,75*,0,-6
Cn1ncc2c1/C(=C/c1ccc(Cl)cc1)CC2,8,55*,0,-10
Nc1ncnc2c1ncn2[C@@H]1O[C@H](CO)[C@@H](O)[C@H]1O,-7,-9,0,1
CCOC(=O)Nc1c(C)cc(C)cc1[N+](=O)[O-],8,50*,0,0
O=C(NCc1ccco1)C(=O)Nc1ccccc1,3,-39,0,0
Cc1c(CCNS(=O)(=O)c2ccc(F)cc2)sc2nc(-c3ccc(F)cc3)nn12,6,37*,1,2
CCOC(=O)c1c(-c2ccccc2)oc2ccc(NS(=O)(=O)c3ccccc3)cc12,-5,0,0,0
CCc1ccccc1NC(=O)CN(Cc1ccc(Br)cc1)S(=O)(=O)c1ccccc1,0,3,0,-1
CC(C)C(=O)NC(c1ccc(N(C)C)cc1)c1ccc2cccnc2c1O (stereo not drawn),31,84*,-2,0
CCc1ccc(NC(=O)CSc2nc3ccccc3c3nc(C)nn23)cc1,10,62*,0,0
COC(=O)c1ccccc1NC(=O)c1c(NC(C)=O)sc2c1CCC(C(C)(C)C)C2 (stereo not drawn),6,2,0,1
CCN1CCN(CC(=O)NCc2ccccc2)C(=O)C1=O,-12,-3,0,-1
COC(=O)c1ccc(Nc2nccc(-c3ccccc3)n2)cc1,6,-22,0,-2
COc1ccc(/C=C2\SC(=O)NC2=Nc2ccccc2)c(OC)c1,13,47*,0,2
CCOC(=O)C1(C(F)(F)F)N=C(c2ccncc2)OC(N(C)C)=N1 (stereo not drawn),2,13,1,-1
O=C(NC(c1ccccn1)c1cccs1)C1CCN(C(=O)c2ccccc2)CC1 (stereo not drawn),2,-1,0,0
O=C(CNC(=O)c1ccccc1F)OCc1cc(=O)oc2ccc3ccccc3c12,14,1,0,0
Cc1ccc2[nH]c(=O)c3cc(C(=O)N4CCN(C)CC4)sc3c2c1,-1,0,0,0
OCCNc1nc(-c2ccccc2)nc2c1ncn2-c1ccsc1,-3,42*,0,2
CCOc1ccc2[nH]c(=O)c(CN(CCCO)C(=O)Nc3ccccc3F)cc2c1,3,12,0,-1
COc1c(C)cc(C(=O)C2CCCN(S(=O)(=O)c3cccs3)C2)cc1C (stereo not drawn),-4,52*,0,0
CC(C)n1cnc2c(NCc3nc4ccccc4[nH]3)nc(Nc3ccc(N4CCOCC4)cc3)nc21,0,57*,0,-1
Cc1cccc2ccc(/C=C/c3ccc(N(C)C)cc3)[n+](C)c12,27,93*,-1,1
CCN1C(=O)C(=Cc2ccc(-c3ccc(C(C)=O)cc3)o2)C(=O)N(CC)C1=S,78*,-7,0,1
SMILES,MITF primary,TEAD-YAP inh,FBW7 activator,GPR151 ag
Cc1cccn2c(=O)c3cc(C(=O)NCc4cccnc4)c(=N)n(Cc4ccco4)c3nc12,5,-1,0,0
CCN(C(=O)Cc1ccc(C)cc1)c1ccccc1,13,3,0,0
Cc1ccc(CN2CCN(C3CCCC3)CC2)cc1,38,1,0,1
C=CCN1C(=O)C(CC(=O)Nc2ccc(C(=O)OCC)cc2)S/C1=N/c1nccs1 (stereo not drawn),9,-6,1,-1
COc1cccc(C(=O)C2CCCN(C3CCN(Cc4ccco4)CC3)C2)c1 (stereo not drawn),1,4,0,0
CC(=O)Nc1ccc(Nc2ccnc(Nc3ccncn3)n2)cc1,10,-16,0,4
CC1(C)CC(C(=O)N2CCC(C3(C)NC(=O)N(Cc4ccc(F)cc4)C3=O)CC2)CCO1 (stereo not drawn),9,9,0,1
